Screening results deposited in PubChem BioAssay by National Center for Advancing Translational Sciences (NCATS).
FBPA coupling cs: qHTS Assay for Inhibitors of Fructose-1,6-bisphosphate Aldolase from Giardia Lamblia: Coupling assay counterscreen | activity change, negative = inhibition, % at 58.2 µM, hits read low | coupling enzyme system counterscreen, AmpLite Red fluorescence | actives 0.67% (n = 290,000); in the data active means activity change below about -30%; further: on the % scale 0 is the no-effect control and ±100 the full control effect
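Counterscreen of the coupled detection system alone, without aldolase: glyceraldehyde-3-phosphate coupling enzymes plus AmpLite Red readout. Compounds at 57.5 uM final, 10 min RT preincubation, 20 min RT reaction, fluorescence 525/598 nm.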
RXFP1 ag: qHTS Assay for Agonists of the Relaxin Receptor RXFP1. Relaxin receptor 1 (Homo sapiens), Q9HBX9. HEK293T-RXFP1 cAMP TR-FRET, 30 min; response scale: percent of porcine relaxin response, buffer zero. Potency, µM (series often up to 57.5 µM), inactives show at the top dose activation, most hits filed as activators. actives 0.3% (n = 370,000). AID 2676, 2010; active means well fitted activation curve with a large enough effect; inconclusive means small, poorly fitted or top-dose-only effect; further: potency means the concentration at half of the fitted maximal effect; on the % scale 0 is the no-effect control and ±100 the full control effect; nearly all actives have a fitted effect of over 60% in size
Target sequence (Q9HBX9 whole entry, looked up): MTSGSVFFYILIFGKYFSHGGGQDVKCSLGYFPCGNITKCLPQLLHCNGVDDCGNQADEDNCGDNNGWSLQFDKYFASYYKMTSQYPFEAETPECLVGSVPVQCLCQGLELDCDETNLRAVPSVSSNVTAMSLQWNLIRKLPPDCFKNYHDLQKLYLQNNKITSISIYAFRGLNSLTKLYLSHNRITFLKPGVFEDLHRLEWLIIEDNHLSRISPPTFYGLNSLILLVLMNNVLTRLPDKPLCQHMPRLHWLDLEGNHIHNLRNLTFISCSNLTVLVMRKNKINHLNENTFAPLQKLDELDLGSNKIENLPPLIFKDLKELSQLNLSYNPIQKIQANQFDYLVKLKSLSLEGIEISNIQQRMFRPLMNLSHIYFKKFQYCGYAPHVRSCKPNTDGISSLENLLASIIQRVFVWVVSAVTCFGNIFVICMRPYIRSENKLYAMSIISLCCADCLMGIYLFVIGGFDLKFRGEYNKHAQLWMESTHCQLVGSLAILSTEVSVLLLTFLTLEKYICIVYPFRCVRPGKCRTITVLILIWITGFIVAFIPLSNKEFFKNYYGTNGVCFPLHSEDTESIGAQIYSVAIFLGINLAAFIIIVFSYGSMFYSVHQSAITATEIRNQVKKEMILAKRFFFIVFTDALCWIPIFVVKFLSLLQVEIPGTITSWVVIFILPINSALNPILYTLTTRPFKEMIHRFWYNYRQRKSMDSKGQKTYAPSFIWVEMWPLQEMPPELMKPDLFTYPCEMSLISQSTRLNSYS
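Agonist response is measured as cAMP accumulation in an RXFP1-transfected HEK293T line under PDE4 inhibition. Values are scaled between buffer-only and 29 nM porcine relaxin, and EC50s come from standard Hill equation fits.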
gsp antag: qHTS for Antagonists of gsp, the Etiologic Mutation Responsible for Fibrous Dysplasia/McCune-Albright Syndrome: qHTS. gsp-mutant cells, cAMP HTRF, 30 min. Potency, µM (top dose mostly 76.9 µM), without a hit: at the highest dose activity change, negative = inhibition, hits mostly inhibitors. actives 0.4% (n = 340,000); calls by dose curve; cell line not stated here;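 further: intracellular cAMP measured with PDE inhibitor Ro 20-1724 present during compound exposure; potency means the concentration at half of the fitted maximal effect; on the % scale 0 is the no-effect control and ±100 the full control effect; nearly all actives have a fitted effect of over 65% in size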
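Cells in G418 medium, seeded 16-24 h, 37C; buffer exchange to DPBS + 1 mM CaCl2, 0.5 mM MgCl2, 0.05% BSA; cpds in DMSO + […] (300 uM stock), 30 min 37C; HTRF cAMP detection.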
RXFP1 antag: qHTS Assay for Antagonists of the Relaxin Receptor RXFP1; Relaxin receptor 1 (Homo sapiens), Q9HBX9; HEK293-RXFP1, relaxin-stimulated cAMP HTRF, 30 min; active compounds read low; activity change, negative = inhibition, % at 57.5 µM; actives 0.59% (n = 350,000);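 active means activity change of -60% or lower, but not beyond a set lower limit; inconclusive means change between -60% and -40%, or beyond the set limit; inactive means change above -40%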; further: on the % scale 0 is the no-effect control and ±100 the full control effect
Giardia kill: Small Molecules that selectively kill Giardia lamblia: qHTS. Giardia lamblia trophozoite viability. activity change, % at 7.66 µM, hits read low. actives 0.15% (n = 340,000). AID 540267, 2011; in the data active means activity change below about -80%; inconclusive means between about -30% and that limit;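 further: parasites exposed to compound for two days anaerobically before the ATP read; on the % scale 0 is the no-effect control and ±100 the full control effect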
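Killing of trophozoites was scored by loss of ATP luminescence after a 48 hrs anaerobic exposure to compounds at 37 deg C, using 100 cells per well.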
gsp ag: qHTS for Agonist of gsp, the Etiologic Mutation Responsible for Fibrous Dysplasia/McCune-Albright Syndrome: qHTS; Potency, µM (titrated, usually from 76.9 µM), for inactives: at the top dose activation (cAMP increase), hits mostly activators; actives 0.13% (n = 340,000); gsp mutant cells, cAMP HTRF, 30 min; active means well fitted activation curve with a large enough effect; inconclusive means small, poorly fitted or top-dose-only effect, or another doubt; inactive means no such curve, though single readings can be large or run the other way; cell line not stated here;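 further: phosphodiesterase inhibitor Ro 20-1724 added with compounds to block cAMP breakdown; potency means the concentration at half of the fitted maximal effect; nearly all actives have a fitted effect of over 60% in size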
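Cells in DMEM/10% FBS with G418 were pretreated with compounds in DMSO plus […] (300 uM stock) for 30 min at 37C. cAMP was measured by HTRF (cAMP-d2 plus anti-cAMP antibody-K) after 30 min at room temperature.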
Starred values were filed as active, the others as inactive; ? = inconclusive; . = no result given; + = active, no number; [ ] = another dose, or the depositor's remark. Sampled rows, rich in hits. Any-hit rate of the full collection: about 1.6%.

SMILES | FBPA coupling cs | RXFP1 ag | gsp antag | RXFP1 antag | Giardia kill | gsp ag
CC(C)=CCC1=C(O)c2ccccc2C(=O)C1=O | -61* | . | . | . | . | .
Cn1cc(/C=C2\SC(=O)N(c3ccc(O)cc3)C2=O)c2ccccc21 | -10 | -2% | 32µM* | -14 | -16 | 0%
CCc1cccc2c(SC(C)C(=O)NCC3CCCO3)nc(-c3ccccc3)nc12 (stereo not given) | -2 | -2% | 0% | 7 | 5 | -6%
CC(C)CCSc1nc2[nH]ncc2c(=O)[nH]1 | 4 | 0% | 15% | -3 | 1 | 12%
Cc1cc2cc(CN3C(=O)c4ccccc4C3=O)ccc2n1C | 1 | 23% | 21% | 4 | -22 | 32µM*
O=C(N/N=C/C(Br)=C/c1ccccc1)c1cc(-c2ccco2)[nH]n1 | 0 | 0% | -59% | -81* | -6 | 17%[15.4 µM]
COc1cc2c(cc1OC)C1N(CC2)C(=O)CCC12C(=O)CCCC2=O (stereo not given) | -5 | . | . | . | . | .
CCCCOc1ccc(C(=O)NCC(=O)NC2CCC(C)CC2)cc1 (stereo not given) | . | 1% | 14% | -5 | 0 | -17%
O=C(Nc1nc2ccsc2c(=O)s1)c1ccc(Cl)cc1 | 1 | 13µM* | 2% | 3 | -10 | ?
CC(C)OP(=O)(CP(=O)(OC(C)C)OC(C)C)OC(C)C | . | . | . | -13 | . | .
CN1C(N)=NC(=O)/C1=C/c1ccc(F)cc1 | 0 | -3% | -10% | -9 | -9 | 11%
CC(C)(C)C(=O)NC(=S)NNC(=O)c1sc2ccccc2c1Cl | 0 | -2% | 50µM* | ? | -8 | -56%
CC(Sc1ncnc2sc(-c3ccccc3)cc12)C(=O)NCC1CCCO1 (stereo not given) | . | 2% | -15% | -98* | 5 | 5%
CC(=O)Nc1ccc(NC(=O)C(C)OC(=O)c2ccccc2NS(=O)(=O)c2cccs2)cc1 (stereo not given) | -12 | -1% | -4% | -27 | 4 | -34%[15.4 µM]
Cc1ccc(-c2c(NCCc3ccccc3)c(=O)c2=O)cc1 | 0 | 0% | 1% | -2 | 4 | -17%[15.4 µM]
Fc1ccc2c(c1)Sc1ccc(Cl)cc1CC2N1CCN(CCC2OCCO2)CC1 (stereo not given) | . | . | 9% | -62* | -20 | ?
COc1ccc(-c2nc3ccccn3c2Nc2ccccc2C)cc1 | . | . | . | . | 3 | .
O=C(CN1C(=O)C2CCCCC2C1=O)Nc1ccccc1N1CCCC1 (stereo not given) | . | -1% | -23% | -99* | 28 | 5%[15.4 µM]
CC(C)CCCC(C)NCCC(C)C (stereo not given) | . | . | . | 4 | . | .
CC(=O)OCC(NC(=O)C(Cc1ccccc1)NC(=O)OC(C)(C)C)C1OC(n2cc(C)c(=O)[nH]c2=O)C(OC(C)=O)C1OC(C)=O (stereo not given) | -1 | . | . | . | 9 | .
CCOC(=O)c1c(NC(=O)C(C)OC(=O)C2=COCCO2)sc2c1CCCC2 (stereo not given) | . | -1% | 22µM* | -15 | 9 | -16%
CC(=O)Nc1ccc(Sc2ccccc2C(=O)O)c(C(=O)O)c1 | 6 | 0% | 5% | 15 | -4 | 0%
COCC(C)NC(=O)CSc1nnc(-c2cccc(S(=O)(=O)N3CCCCC3)c2)o1 (stereo not given) | 0 | 1% | 11µM* | -3 | -3 | 10%[15.4 µM]
COc1ccc(-c2nnc(NC(=O)C3=COCCO3)o2)cc1 | 3 | 3% | -2% | -1 | -18 | -1%
O=C1C=C[C@@H](O)[C@H]2[C@@H]3C(=O)N(Cc4ccc5c(c4)OCO5)C(=O)[C@@H]3CC[C@H]12 | -1 | . | . | . | . | .
SMILES | FBPA coupling cs | RXFP1 ag | gsp antag | RXFP1 antag | Giardia kill | gsp ag
O=C(Nc1ccccc1N1CCN(C(=O)c2ccccc2)CC1)c1ccc([N+](=O)[O-])o1 | 1 | 4% | ? | -2 | -86* | 15%
Fc1ccccc1NC(=S)Nc1cccc2cnccc12 | -32* | 1% | -28% | -1 | ? | 5%[15.4 µM]
CC1=C/C(=C(/c2ccc(O)c(C)c2)c2ccccc2S(=O)(=O)O)C=CC1=O | . | -1% | 0% | 6 | -8 | 25%
CC1CCN(C2=C(NS(=O)(=O)c3ccccc3)C(=O)c3ccccc3C2=O)CC1 | -30 | -6% | -20% | -11 | -2 | 11%[15.4 µM]
O=C(CN1C(=O)/C(=C/c2ccccc2)SC1=S)NC1C=CS(=O)(=O)C1 (stereo not given) | . | 0% | -25% | -16 | 5 | -11%
COc1ccc(N2C(=O)C(Cl)=C(N3CCOCC3)C2=O)cc1 | 4 | 1% | -3% | -62* | 7 | -87%
COc1ccccc1CNc1ncnc2ccc(-c3ccccc3OC)cc12 | 1 | . | . | . | . | .
COC(=O)C(C)(C)ONC(=O)Nc1ccccc1Cl | -4 | 0% | -4% | -65* | -7 | -2%
Cc1ccc2[nH]c3c(=S)nc[nH]c3c2c1 | 2 | 3.5µM* | 31% | 19 | -19 | 11µM*
COc1ccccc1C(=O)NC(=S)N1CCCc2ccccc21 | -39* | -1% | -15% | 12 | 30 | 16%
N#Cc1cc2c(=O)n3ccccc3nc2n(CCCN2CCOCC2)c1=O | 3 | 18% | 21% | 9 | -2 | 35µM*
CC(=O)O[C@@]12CO[C@@H]1C[C@H](O)[C@@]1(C)C(=O)[C@H](O)C3=C(C)[C@@H](OC(=O)[C@H](O)[C@@H](NC(=O)OC(C)(C)C)c4ccccc4)C[C@@](O)([C@@H](OC(=O)c4ccccc4)[C@H]21)C3(C)C | . | . | . | -15 | . | .
COc1ccccc1OCCCCCc1c(C)n[nH]c1C | -5 | 0% | 35µM* | 7 | -3 | -13%
CC(C)[C@@H](OCc1ccccc1)[C@H](C)/C=N\O[C@@H](C)c1cn([C@H](CO)Cc2ccccc2)nn1 | -1 | . | . | . | . | .
O=C(NCCN1C(=O)S/C(=C\c2cccnc2)C1=O)c1cc(S(=O)(=O)N2CCOCC2)ccc1F | 1 | 13% | -11% | 2 | -15 | 28%
C=CC1=C2C=C(C3CC3)N(C3CCCC3)C=C2C(=O)C(C)(OC(=O)c2ccco2)C1=O (stereo not given) | -42* | . | . | . | . | .
